Compound activity deposited in PubChem by several laboratories.
TLR4 MyD88 comp – inhibitors of TLR4-MyD88 association in cells, primary screen, cell-based, HeLa CL3-4, BLA complementation, FRET ratio; HeLa CL3-4 TLR4/MyD88 BLA complementation; inhibition, % at 8.4 µM; hit rate 0.18% among 200,000; Toll-like receptor 4 (Homo sapiens) + Myeloid differentiation primary response protein …; in the data active = inhibition above about 25%;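 also: 0% = vehicle and 100% = reference inhibitor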
ABHD5-PLIN5 inh – ABHD5-PLIN5 interaction inhibitors, primary screen, cell lysate, split luciferase complementation, luminescence; Perilipin-5 (Homo sapiens) + 1-acylglycerol-3-phosphate O-acyltransferase ABHD5 (Homo …; Split G. princeps luciferase complementation, 4 h; inhibition, % at 4 µM; hit rate 0.78% among 360,000; AID 602281, 2012;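 active = inhibition above the mean inhibition across every tested compound plus 3 SD, cut at about 22% in these data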;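 also: 0% = DMSO only wells and the 100% control is not disclosed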
Target sequence (Q00G26 whole entry, looked up): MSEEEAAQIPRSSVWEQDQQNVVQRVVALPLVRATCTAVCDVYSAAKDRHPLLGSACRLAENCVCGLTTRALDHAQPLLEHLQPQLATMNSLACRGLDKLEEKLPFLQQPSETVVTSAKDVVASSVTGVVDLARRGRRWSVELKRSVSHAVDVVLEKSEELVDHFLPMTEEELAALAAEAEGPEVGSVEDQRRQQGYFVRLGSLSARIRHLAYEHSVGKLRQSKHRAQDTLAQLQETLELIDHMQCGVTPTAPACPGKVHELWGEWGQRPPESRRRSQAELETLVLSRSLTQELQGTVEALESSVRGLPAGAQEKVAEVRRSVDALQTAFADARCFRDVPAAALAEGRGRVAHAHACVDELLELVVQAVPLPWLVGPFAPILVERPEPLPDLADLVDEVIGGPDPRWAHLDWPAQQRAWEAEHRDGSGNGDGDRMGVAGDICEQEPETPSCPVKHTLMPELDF
Target sequence (Q8WTS1 whole entry, looked up): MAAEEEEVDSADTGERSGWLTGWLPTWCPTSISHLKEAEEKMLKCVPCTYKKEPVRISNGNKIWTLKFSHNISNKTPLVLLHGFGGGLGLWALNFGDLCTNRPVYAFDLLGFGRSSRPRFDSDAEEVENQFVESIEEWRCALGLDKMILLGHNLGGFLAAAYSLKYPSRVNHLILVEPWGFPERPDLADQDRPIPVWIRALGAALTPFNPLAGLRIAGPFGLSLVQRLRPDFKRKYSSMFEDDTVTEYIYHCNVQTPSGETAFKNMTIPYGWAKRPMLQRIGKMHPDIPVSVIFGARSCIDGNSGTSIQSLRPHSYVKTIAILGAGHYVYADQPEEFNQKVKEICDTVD
Exocytosis inh – LAMP-1 surface exposure blockers, TALL-104 cells – cell-based, flow cytometry, MLPCN library, primary screen. TALL-104 LAMP-1 surface exposure; cells stimulated with thapsigargin and PMA. inhibition, % at 10 µM. hit rate 0.66% among 360,000;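 active = inhibition above about 55%, limit read from the data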
NOD2-RIPK2 inh – NOD2-RIPK2 binding disruptors in cells, primary screen, fluorescence, CHO cells, BLA complementation; CCF4 ratio; AID 624267, 2012; Receptor-interacting serine/threonine-protein kinase 2 (Homo sapiens), O43353; hit rate 0.38% among 360,000; inhibition, % at 4.98 µM; in the data active = inhibition above about 21%;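 also: 0% = vehicle only and 100% = reference blocker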
TLR9-MyD88 inh – inhibitors of TLR9-MyD88 association in cells, primary screen, cell-based, CHO, BLA complementation, fluorescence. Toll-like receptor 9 (Homo sapiens) + Myeloid differentiation primary response protein …. hit rate 0.21% among 340,000. CCF4 FRET ratio. inhibition, % at 4.98 µM;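 active = inhibition above the mean over all tested compounds plus 3 SD, cut at about 21% in these data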;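 also: 0% = DMSO only wells and 100% = clavulanate BLA inhibitor control wells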
PRMT1 FP inh – PRMT1 methyltransferase inhibitors, primary screen, biochemical, fluorescence polarization; recombinant PRMT1, activity-based probe fluorescence polarization; Protein arginine N-methyltransferase 1 (Homo sapiens), Q99873; inhibition, % at 2.79 µM; hit rate 1.3% among 370,000;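 active = inhibition above about 21% made by adding two undisclosed values, limit read from the data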
NOD2 RIPK2 conf – NOD2-RIPK2 binding disruptors, retest, confirmation, fluorescence, CHO cells, BLA complementation, triplicate. CCF4 FRET. shares compounds with NOD2-RIPK2 inh. inhibition, % at 4.98 µM. hit rate 70% among 1,200;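 active = mean inhibition across replicates above a set limit taken from the earlier primary screen, cut at about 21% in these data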;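 also: 0% = DMSO-only wells and the high end = clavulanate BLA-blocked wells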
NOD2 BLA counter – NOD2-RIPK2 counterscreen BLA reporter activity. shares compounds with NOD2-RIPK2 inh. CHO BLA reporter, CCF4 FRET ratio. inhibition, % at 4.98 µM. hit rate 57% among 1,200;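 active = mean inhibition above the low-control mean inhibition plus three low-control SD, cut at about 11% in these data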;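 also: 0% = DMSO only wells and 100% = clavulanate high control wells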
An asterisk follows results filed as active; / = no result given; + = active, no number. An excerpt weighted towards active compounds, which were near 2.6% of everything screened.

SMILES	TLR4 MyD88 comp	ABHD5-PLIN5 inh	Exocytosis inh	NOD2-RIPK2 inh	TLR9-MyD88 inh	PRMT1 FP inh	NOD2 RIPK2 conf	NOD2 BLA counter
COC(=O)[C@]12C[C@H](CC(=O)N3CCOCC3)C(=O)N(CCc3ccc(OC)c(OC)c3)C1=C[C@H](C(C)(C)C)O[C@@H]2C	/	/	/	/	/	3	/	/
Cc1ccc(CNC(=O)[C@@H](Cc2ccccc2)NC(=O)[C@H]2O[C@@H](n3ccc(N)nc3=O)[C@H](O)[C@@H]2O)o1	/	/	/	/	/	0	/	/
CN(C)c1ccc(C=c2c3ccccc3n3c2cc(-c2ccc(Cl)cc2)[n+]3C)cc1	/	18	35	25*	-2	7	23*	23*
O=C(NCc1ccccc1)N1CCC(c2nc3ccc(Cl)cc3[nH]2)CC1	/	/	/	/	/	-5	/	/
CCNC(=O)NC(=O)C(C)N1C(=O)NC(c2ccccc2)(c2ccccc2)C1=O (stereo not given)	/	2	4	+	-5	-1	0	-2
COCCN(C(=O)COC(=O)CCC1CCCCC1)c1c(N)n(Cc2ccccc2)c(=O)[nH]c1=O	/	1	3	28*	4	3	2	-2
C#CCN1CC(COCCCC)Oc2cccc(F)c2S1(=O)=O (stereo not given)	/	/	/	/	/	0	/	/
Cc1c(COC(=O)NC(C)C)c(COC(=O)NC(C)C)c2n1CS(=O)(=O)C2	/	/	/	/	/	3	/	/
COc1ccc(NC(=O)CSc2nc3cccnc3n2C)cc1	-14	-4	0	32*	-4	-2	11	-4
O=C(NC1CCCCC1)C(c1ccnc2ccccc12)n1c(=O)c(-c2cc3ccccc3[nH]2)nc2ccccc21 (stereo not given)	/	-9	10	51*	/	-4	50*	67*
O=C(NCc1ccccc1)[C@@H]1CCCN1C(=O)[C@H]1CCCN1C(=O)c1cccs1	/	/	/	/	/	-5	/	/
COc1ccc(-c2c(C(=O)c3ccccc3)[nH]c(N)c2C(=O)NCCc2c[nH]c3ccccc23)cc1	/	/	/	/	/	3	/	/
CN(C)S(=O)(=O)n1cnc(-c2ccccc2)c1-c1ccccc1	-2	0	36	35*	-4	-1	2	-2
Cc1cc(C)cc(N(CCC#N)C(=O)COC(=O)c2ccc(OCc3c(C)noc3C)cc2)c1	/	10	8	-5	1	-6	/	/
O=C1c2cccc3c([N+](=O)[O-])ccc(c23)C(=O)N1O	/	-5	7	21*	9	-1	17	12*
O=C1c2ccccc2NC(c2ccccc2O)N1c1ccc(F)cc1 (stereo not given)	/	-2	2	5	10	2	/	/
COc1ccc([N+](=O)[O-])c(S(=O)(=O)c2ccccc2)n1	/	53*	27	33*	/	25*	59*	-4
O=C(N/N=C/c1c(O)n(-c2ccccc2Cl)c(=O)c2ccccc12)C1COc2ccccc2O1 (stereo not given)	10	-4	-1	23*	14	/	26*	39*
O=C(Nc1ccc2c(c1)OCCO2)C(C1CC1)n1c(=O)c(-c2cc3ccccc3[nH]2)nc2ccccc21 (stereo not given)	/	2	5	45*	/	0	38*	61*
COc1ccccc1N1C(=O)C2C(C(=O)c3ccccc3)=NN(c3ccc(Br)cc3)C2C1=O (stereo not given)	/	3	-19	25*	/	1	81*	83*
O=Nc1c(O)n(Cc2ccccc2)c2ccccc12	/	-8	-4	2	9	-3	/	/
